Assay results from PubChem BioAssay (EPA / NIEHS).
Results filed as inconclusive are left out. Active and inactive are the calls of the source. Rule for the calls: active = hit-call score of the fitted dose curve at least 0.9, where 1 is the maximum; inconclusive = response in the unintended direction; inactive = score below 0.9.

system: not listed separately; experiment: ACEA_AR_antagonist_AUC_viability: ACEA Biosciences xCELLigence Real-Time Cell Analysis on Androgen Receptor Antagonism for Viability (AID 2283776);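 note: 22Rv1 human prostate cancer cells growing on impedance electrode plates; area under impedance growth curve at 80 h after dosing as viability; hits lower the growth signal relative to DMSO meaning cytotoxicity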
Outline: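 Viability endpoint from label-free cell-index monitoring: 22Rv1 cultures treated with an eight-point 1:4 dilution series starting at 100 uM final, AUC at 80 h fitted against DMSO.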

Structure (SMILES) | outcome | AC50
CCOC(=O)C1CC(=O)C(=C(O)C2CC2)C(=O)C1 (stereo unspecified) | inactive | –
CCN=C1C=CC(=C(c2ccc(N(CC)CC)cc2)c2ccc(N(CC)CC)cc2)c2ccccc21 | – | 134 nM (active)
CC(C)Nc1ccc(NC(C)C)c2c1C(=O)c1ccccc1C2=O | inactive | –
CC(C)(C)c1cc(CCC(=O)OCC(COC(=O)CCc2cc(C(C)(C)C)c(O)c(C(C)(C)C)c2)(COC(=O)CCc2cc(C(C)(C)C)c(O)c(C(C)(C)C)c2)COC(=O)CCc2cc(C(C)(C)C)c(O)c(C(C)(C)C)c2)cc(C(C)(C)C)c1O | inactive | –
COCCOCCC[Si](C)(O[Si](C)(C)C)O[Si](C)(C)C | inactive | –
CCOC(OCC)OCC | inactive | –
CC(C)(C)c1cc(Cc2cc(C(C)(C)C)c(O)c(C(C)(C)C)c2)cc(C(C)(C)C)c1O | inactive | –
CCCCCCCCCCCCC[N+](C)(C)Cc1ccccc1 | – | 3310 nM (active)
C[C@]12CC[C@H]3C(=CCc4cc(O)ccc43)[C@@H]1CCC2=O | inactive | –
CCCCCCCCCCCCCC[P+](CCCC)(CCCC)CCCC | – | 13.8 nM (active)
CCCCCCCCCc1ccc(OCCO)cc1 | – | 14200 nM (active)
CCCCC(CC)COC(=O)c1ccc(N(C)C)cc1 (stereo unspecified) | inactive | –
N#Cc1ccccc1O | inactive | –
CCN=c1cc2oc3cc(NCC)c(C)cc3c(-c3ccccc3C(=O)OCC)c-2cc1C | – | 13.8 nM (active)
O=C1C=CC(=O)N1c1ccccc1 | inactive | –
CCCCCCCC/C=C\CCCCCCCC(=O)OCC(O)CO (stereo unspecified) | inactive | –
Cc1ccc(O)c(-n2nc3ccccc3n2)c1 | inactive | –
CCCCCCCCn1sc(Cl)c(Cl)c1=O | inactive | –
CCC(Cc1c(I)cc(I)c(N)c1I)C(=O)O (stereo unspecified) | inactive | –
CCCCOC(=O)C(C)O (stereo unspecified) | inactive | –

system: not listed separately; experiment: ACEA_ER_AUC_viability: ACEA Biosciences xCELLigence Real-Time Cell Analysis on Estrogen Receptor Agonism for Viability (AID 2283782);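 note: continuous compound exposure with impedance area under curve over 80 h; hit means loss of impedance signal meaning reduced cell growth or viability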
Outline: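 T-47D human breast cells in phenol red-free RPMI1640 with 10% charcoal-stripped FBS were dosed with an 8-point 1:4 dilution series from 100 uM top final concentration, in duplicate. Impedance-based growth was followed for 80 h; AUC analysed versus DMSO.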

Structure (SMILES) | AC50 | outcome
CCN=C1C=CC(=C(c2ccc(N(CC)CC)cc2)c2ccc(N(CC)CC)cc2)c2ccccc21 | 5.37 µM (active) | –
CCOC(C=C(C)CCC=C(C)C)OCC | 11.3 µM (active) | –
CC1=CC2C3C=CC(C3)C2C1C (stereo unspecified) | 50 µM (active) | –
OCCCCl | – | inactive
OCC(F)(F)C(F)(F)C(F)(F)C(F)(F)C(F)(F)C(F)(F)C(F)(F)C(F)(F)CO | 75 µM (active) | –
COCCOCCC[Si](C)(O[Si](C)(C)C)O[Si](C)(C)C | 79.6 µM (active) | –
CCOC(OCC)OCC | – | inactive
CCCC(=O)OCC(COC(=O)CCC)OC(=O)CCC | – | inactive
CCCCCCCCCCCCC[N+](C)(C)Cc1ccccc1 | 7.37 µM (active) | –
CSc1ccc(O)cc1C | 16.2 µM (active) | –
CCCCCCCCCCCCCC[P+](CCCC)(CCCC)CCCC | 1.73 µM (active) | –
CCCCCCCCCc1ccc(OCCO)cc1 | 35.2 µM (active) | –
O=S(=O)(O)c1ccc(Cl)cc1 | – | inactive
CCCCC(CC)COC(=O)c1ccc(N(C)C)cc1 (stereo unspecified) | 87.8 µM (active) | –
CCN=c1cc2oc3cc(NCC)c(C)cc3c(-c3ccccc3C(=O)OCC)c-2cc1C | 5.61 µM (active) | –
FC(F)(F)C(F)(F)C(F)(F)C(F)(F)C(F)(F)C(F)(F)C(F)(F)CCI | – | inactive
Nc1cccnc1N | 83.2 µM (active) | –
O=C1C=CC(=O)N1c1ccccc1 | – | inactive
CCCCOC(=O)[C@H](C)O | – | inactive
Cc1cnccn1 | – | inactive
O=S(=O)(Cl)C(F)(F)C(F)(F)C(F)(F)C(F)(F)C(F)(F)C(F)(F)C(F)(F)C(F)(F)F | – | inactive
CC(C)OC(=O)COc1ccc(Cl)cc1Cl | 66.8 µM (active) | –
CCCCCCCC/C=C\CCCCCCCC(=O)OCC(O)CO (stereo unspecified) | 50 µM (active) | –
c1ccc(C[P+](c2ccccc2)(c2ccccc2)c2ccccc2)cc1 | 83.7 µM (active) | –
CO[Si](CCCOCC1CO1)(OC)OC (stereo unspecified) | 76.8 µM (active) | –
CCCCCCCCn1sc(Cl)c(Cl)c1=O | 1.99 µM (active) | –
CCCCCCCCCCCCCCCCC | – | inactive
CCCCOC(=O)C(C)O (stereo unspecified) | – | inactive

target: AR (gene 367) (UniProt P10275); experiment: ACEA_AR_agonist_80hr: ACEA Biosciences xCELLigence Real-Time Cell Analysis on Androgen Receptor Agonism for Proliferation (AID 2283783);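 note: hits increase impedance growth signal above DMSO baseline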
Sequence (P10275 whole entry, looked up): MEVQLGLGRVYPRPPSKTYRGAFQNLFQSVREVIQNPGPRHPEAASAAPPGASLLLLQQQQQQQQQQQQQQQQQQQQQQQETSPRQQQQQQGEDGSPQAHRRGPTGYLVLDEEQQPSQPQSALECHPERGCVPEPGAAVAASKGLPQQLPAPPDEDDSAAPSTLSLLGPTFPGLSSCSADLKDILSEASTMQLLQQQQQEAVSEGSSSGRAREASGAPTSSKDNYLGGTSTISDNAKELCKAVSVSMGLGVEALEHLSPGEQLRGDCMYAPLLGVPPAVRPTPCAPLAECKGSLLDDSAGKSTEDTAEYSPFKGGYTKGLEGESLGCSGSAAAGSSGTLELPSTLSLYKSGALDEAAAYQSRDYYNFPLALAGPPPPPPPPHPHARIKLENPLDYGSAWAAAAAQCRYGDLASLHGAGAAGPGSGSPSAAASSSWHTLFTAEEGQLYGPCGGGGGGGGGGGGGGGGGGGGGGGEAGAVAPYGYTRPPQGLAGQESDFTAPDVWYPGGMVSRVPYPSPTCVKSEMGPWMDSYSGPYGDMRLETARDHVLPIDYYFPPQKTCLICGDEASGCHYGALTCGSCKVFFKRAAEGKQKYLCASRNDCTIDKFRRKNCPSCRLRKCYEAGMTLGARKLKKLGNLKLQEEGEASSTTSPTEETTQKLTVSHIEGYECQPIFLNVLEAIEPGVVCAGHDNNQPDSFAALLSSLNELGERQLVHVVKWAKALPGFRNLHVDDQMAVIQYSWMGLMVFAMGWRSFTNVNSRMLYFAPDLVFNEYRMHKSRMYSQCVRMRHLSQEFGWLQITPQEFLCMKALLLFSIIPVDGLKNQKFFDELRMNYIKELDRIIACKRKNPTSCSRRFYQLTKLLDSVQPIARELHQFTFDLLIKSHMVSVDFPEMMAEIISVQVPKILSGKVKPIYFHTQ
Outline: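 22Rv1 human prostate cancer cells were seeded after preconditioning in assay medium and monitored overnight, then dosed in an eight-point 1:4 dilution series from 100 uM (≤0.5% DMSO). Impedance-based growth was read at 80 h, gain-of-signal versus DMSO.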

Structure (SMILES) | outcome | AC50
COCCOCCC[Si](C)(O[Si](C)(C)C)O[Si](C)(C)C | inactive | –
C[C@]12CC[C@H]3C(=CCc4cc(O)ccc43)[C@@H]1CCC2=O | inactive | –
CCCCCCCCCCCCCC[P+](CCCC)(CCCC)CCCC | inactive | –
CCN=c1cc2oc3cc(NCC)c(C)cc3c(-c3ccccc3C(=O)OCC)c-2cc1C | inactive | –
CCCCCCCC/C=C\CCCCCCCC(=O)OCC(O)CO (stereo unspecified) | – | 27.9 µM (active)

system: not listed separately; experiment: STM_H9_NormalizedViability: Cytotoxicity Assessment at 120 hours in the Stemina devTOX quickPredict H9 human embryonic stem cell (hESC)-based Assay (AID 2283784)
Outline: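 Undifferentiated H9 hESCs kept pluripotent were exposed to compound, with media and chemical replaced every 24h. CellTiter-Fluor protease-substrate fluorescence was background-corrected and normalized per plate to the 0.1% DMSO vehicle; signal loss indicates reduced viability.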

Structure (SMILES) | AC50 | outcome
CCN=C1C=CC(=C(c2ccc(N(CC)CC)cc2)c2ccc(N(CC)CC)cc2)c2ccccc21 | 165 nM (active) | –
CCCCC(CC)COC(=O)c1ccc(N(C)C)cc1 (stereo unspecified) | – | inactive
CCN=c1cc2oc3cc(NCC)c(C)cc3c(-c3ccccc3C(=O)OCC)c-2cc1C | 116 nM (active) | –
